This passage reports Potency and activity change, negative = inhibition results from PubChem BioAssay (NCATS).

Results filed as inconclusive are left out. Activity calls are given as the source filed them. Unless noted, calls follow the shape of the dose curve; as a rule, active = well fitted curve in either direction with a large enough effect (not every such curve was filed as active); inconclusive = small, poorly fitted or top-dose-only effect, or another doubt; inactive = flat fitted curve, though single readings scatter. Where only a bound is given, the exact number is not on record here.

Chain of Lysosomal acid glucosylceramidase (Homo sapiens) (P04062 whole entry, looked up): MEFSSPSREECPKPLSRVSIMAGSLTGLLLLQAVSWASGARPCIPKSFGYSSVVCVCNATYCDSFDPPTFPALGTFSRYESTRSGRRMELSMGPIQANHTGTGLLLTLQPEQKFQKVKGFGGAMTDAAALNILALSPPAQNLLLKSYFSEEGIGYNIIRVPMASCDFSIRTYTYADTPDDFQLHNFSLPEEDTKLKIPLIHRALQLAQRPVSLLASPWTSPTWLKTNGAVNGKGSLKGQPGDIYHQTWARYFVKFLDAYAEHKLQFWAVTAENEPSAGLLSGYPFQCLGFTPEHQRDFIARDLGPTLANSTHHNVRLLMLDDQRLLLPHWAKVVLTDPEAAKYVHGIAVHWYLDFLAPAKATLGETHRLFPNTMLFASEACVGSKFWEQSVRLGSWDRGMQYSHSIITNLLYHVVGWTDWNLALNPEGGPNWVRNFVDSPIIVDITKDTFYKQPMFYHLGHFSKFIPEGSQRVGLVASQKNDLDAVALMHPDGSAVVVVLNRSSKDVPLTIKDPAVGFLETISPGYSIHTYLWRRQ

The first assay has as its target Lysosomal acid glucosylceramidase (Homo sapiens) (UniProt P04062). The assay can be described thus: Glucocerebrosidase-p2 (AID 348; in the data active = potency below about 10 µM; also: potency is read from the fitted curve at half-maximal effect). Conditions: purified GBA, blue fluorogenic substrate, 40 min. An outline of the steps: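 Normal human glucocerebrosidase (0.2 nM) with blue fluorogenic substrate (80 uM final) in citrate/phosphate pH 5.9 with 10mM sodium taurocholate, 0.01% tween-20; 40 min RT, NaOH/glycine stop; fluorescence Ex 365/Em 440; AC50 from a titration from 0.6 nM upwards.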
Consider `O=C(O)CC(CC(=O)O)n1cccc1`, for which the Potency is > 11.4 µM (inactive).

Consider `CC(C)(CN)CN`, for which the Potency is > 11.4 µM (inactive).

Take `O=C(O)NCC1CCCCC1` (tested in a mixture with another compound): the Potency is > 11.4 µM (inactive).

Consider `O=C(O)CCC(=O)c1ccc2ccc3cccc4ccc1c2c34`, for which the Potency is > 11.4 µM (inactive).

Turning to `O=C(O)c1cc2ccccc2c(S(=O)(=O)O)c1O`, the Potency was > 11.4 µM (inactive).

As for `CCCCN1CSC(=S)N(Cc2ccccc2)C1`, the Potency is > 11.4 µM (inactive).

Take `COCCn1c(=O)c(-c2cc(F)cc(F)c2)nc2cnc(Oc3ccccc3)nc21`: the Potency is > 11.4 µM (inactive).

Regarding `S=C(Nc1ccc2cn[nH]c2c1)Nc1ccc2cn[nH]c2c1`, the Potency is > 11.4 µM (inactive).

For the compound `CC(C)NC1(C(N)=O)CCN(Cc2ccccc2)CC1`, the Potency is > 11.4 µM (inactive).

Turning to `O=C1/C(=C/c2cccnc2)SC(=S)N1Cc1ccco1`, the Potency was > 11.4 µM (inactive).

For `COc1ccc(-c2cc([C@H](O)[C@@H]3CCCCN3)c3ccccc3n2)cc1`, the Potency is > 11.4 µM (inactive).

For `NCCCc1c(-c2ccccc2)nc(N)[nH]c1=O`, the Potency is > 11.4 µM (inactive).

As to `c1ccc2c(CN3CCN(Cc4c[nH]c5ccccc45)CC3)c[nH]c2c1`, the Potency was > 11.4 µM (inactive).

As for `Cc1cnc(CNc2nc(-c3cccnc3)nc3ccccc23)cn1`, the Potency was > 11.4 µM (inactive).

On to `c1ccc2c(c1)nnn2CN1CCOCC1`, for which the Potency is > 11.4 µM (inactive).

As for `CC[C@H](C(=O)c1cccs1)C(O)(C(F)(F)F)C(F)(F)F`, the Potency is > 11.4 µM (inactive).

Turning to `N=C(N)SCc1ccc(Cl)cc1Cl` (tested in a mixture with another compound), the Potency was > 11.4 µM (inactive).

Turning to `O=C(O)C1(C(=O)O)CCN(S(=O)(=O)c2ccccc2)CC1`, the Potency was > 11.4 µM (inactive).

Regarding `CN(C)CCNc1nc2c(c(=O)n(C)c(=O)n2C)n1C`, the Potency was > 11.4 µM (inactive).

On to `COc1ccc(OC)c(-c2cc(C(=O)O)c3cc4ccccc4cc3n2)c1`, for which the Potency is > 11.4 µM (inactive).

For the compound `CN=C(N)/N=C(\N)Nc1cc2ccccc2c2ccccc12`, the Potency was > 11.4 µM (inactive).

As for `Oc1ccc2ccccc2c1CN(Cc1c(O)ccc2ccccc12)C1CCCCC1`, the Potency is > 11.4 µM (inactive).

As for `CN(C)C(=O)c1ccc(-c2nc(Nc3ccncc3)c3ccccc3n2)cc1`, the Potency is 3.84 µM (active).

Take `c1ccc(C(CCN2CC3CCC(CC3)C2)c2ccccc2)cc1`: the Potency was > 11.4 µM (inactive).

Turning to `Cc1cn([C@H]2C[C@H](O)[C@@H](COC(N)=O)O2)c(=O)[nH]c1=O`, the Potency is > 11.4 µM (inactive).

In the case of `C[C@]12CC[C@H]3c4ccc(O)cc4CC[C@@H]3[C@H]1C/C(=N/O)[C@H]2O`, the Potency was > 11.4 µM (inactive).

`CCOC(=O)C1=C(C)NC(=O)N[C@@H]1c1coc2cc(C)cc(C)c2c1=O`: the Potency was > 11.4 µM (inactive).

For `N/C(CC/C(N)=N/O)=N\O`, the Potency was > 11.4 µM (inactive).

On to `c1ccc2sc(SCCSc3nc4ccccc4s3)nc2c1`, for which the Potency was > 11.4 µM (inactive).

As to `O=C(O)[C@@H](c1ccccc1)[C@@H](C(=O)O)c1ccccc1`, the Potency was > 11.4 µM (inactive).

Turning to `O=C(O)c1nn(-c2ccccc2-c2n[nH]c(=O)[nH]c2=O)c(=O)[nH]c1=O`, the Potency was > 11.4 µM (inactive).

Turning to `NNC(=O)c1ccc[n+](CCc2ccccc2)c1`, the Potency was > 11.4 µM (inactive).

For `CN(Cc1cc(Cl)cc(Cl)c1O)Cc1c(O)ccc2ccccc12`, the Potency is > 11.4 µM (inactive).

Take `NS(=O)(=O)c1cc2c(cc1Cl)=NC(CCC(=O)O)=NS=2(=O)O`: the Potency is > 11.4 µM (inactive).

Turning to `CC[C@H]1CN(C)[C@H]2Cc3c([nH]c4ccccc34)C(=O)C[C@H]1[C@H]2C(=O)OC`, the Potency is > 11.4 µM (inactive).

Consider `O=C(O)[C@@H]1[C@@H](C(=O)O)[C@]23C[C@@]2(C(=O)O)[C@]2(C(=O)O)CCC3=C3CCCC312`, for which the Potency is > 11.4 µM (inactive).

As to `CCCn1cnc2c(SCc3ccc(Cl)cc3)nc(N)nc21`, the Potency was > 11.4 µM (inactive).

For the compound `Clc1cc2c(c(CSC3=NCN(CC4CC4)CN3)c1)OCOC2`, the Potency is > 11.4 µM (inactive).

As for `CCOC(=S)SCC(=O)O`, the Potency was > 11.4 µM (inactive).

As for `C[N+](C)(N)CCC[N+](C)(C)N`, the Potency was > 11.4 µM (inactive).

Test system in a further assay: not listed separately
The assay can be described thus: AP1 Signaling Pathway (AID 357). Also: % is scaled to controls: 0 for no effect and ±100 for the full control effect. Conditions: ME-180 AP-1-bla reporter, EGF-induced, beta-lactamase ratio, 5 h; at 7.69 µM (top of the series) unless noted. The procedure, abridged: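 ME-180 cells with beta-lactamase reporter under AP-1 response element, stimulated with EC50 EGF; compounds tested in titration series, 5 h at 37 °C. CCF4 substrate added 2.5 h at room temperature; 460/530 nm emission ratio gave %activity and AC50.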
Consider `O=C(O)CC(CC(=O)O)n1cccc1`, for which the activity change, negative = inhibition is 5.34% (inactive).

Take `CC(C)(CN)CN`: the activity change, negative = inhibition is 0.738% (inactive).

In the case of `O=C(O)NCC1CCCCC1` (tested in a mixture with another compound), the activity change, negative = inhibition is 23.3% (inactive).

Take `O=C(O)CCC(=O)c1ccc2ccc3cccc4ccc1c2c34`: the activity change, negative = inhibition was 5.4% (inactive).

Consider `O=C(O)c1cc2ccccc2c(S(=O)(=O)O)c1O`, for which the activity change, negative = inhibition is 2.94% (inactive).

In the case of `CCCCN1CSC(=S)N(Cc2ccccc2)C1`, the activity change, negative = inhibition was 3.6% (inactive).

Regarding `COCCn1c(=O)c(-c2cc(F)cc(F)c2)nc2cnc(Oc3ccccc3)nc21`, the activity change, negative = inhibition is 0.911% (inactive).

In the case of `S=C(Nc1ccc2cn[nH]c2c1)Nc1ccc2cn[nH]c2c1`, the activity change, negative = inhibition is -15% (inactive).

For `CC(C)NC1(C(N)=O)CCN(Cc2ccccc2)CC1`, the activity change, negative = inhibition is 0.245% (inactive).

On to `O=C1/C(=C/c2cccnc2)SC(=S)N1Cc1ccco1`, for which the activity change, negative = inhibition is 0.116% (inactive).

As to `COc1ccc(-c2cc([C@H](O)[C@@H]3CCCCN3)c3ccccc3n2)cc1`, the activity change, negative = inhibition was 27.7% (inactive).

Turning to `NCCCc1c(-c2ccccc2)nc(N)[nH]c1=O`, the activity change, negative = inhibition was 0.759% (inactive).

Consider `c1ccc2c(CN3CCN(Cc4c[nH]c5ccccc45)CC3)c[nH]c2c1`, for which the activity change, negative = inhibition is -5.4% (inactive).

In the case of `Cc1cnc(CNc2nc(-c3cccnc3)nc3ccccc23)cn1`, the activity change, negative = inhibition is -11.8% (inactive).

Regarding `c1ccc2c(c1)nnn2CN1CCOCC1`, the activity change, negative = inhibition is 1.95% (inactive).

On to `CC[C@H](C(=O)c1cccs1)C(O)(C(F)(F)F)C(F)(F)F`, for which the activity change, negative = inhibition was -7.57% (inactive).

On to `N=C(N)SCc1ccc(Cl)cc1Cl` (tested in a mixture with another compound), for which the activity change, negative = inhibition is 23.5% (inactive).

For the compound `O=C(O)C1(C(=O)O)CCN(S(=O)(=O)c2ccccc2)CC1`, the activity change, negative = inhibition was -0.169% (inactive).

On to `CN(C)CCNc1nc2c(c(=O)n(C)c(=O)n2C)n1C`, for which the activity change, negative = inhibition is -7.15% (inactive).

As for `COc1ccc(OC)c(-c2cc(C(=O)O)c3cc4ccccc4cc3n2)c1`, the activity change, negative = inhibition was 4.44% (inactive).

Consider `CN=C(N)/N=C(\N)Nc1cc2ccccc2c2ccccc12`, for which the activity change, negative = inhibition was -3.61% (inactive).

As for `Oc1ccc2ccccc2c1CN(Cc1c(O)ccc2ccccc12)C1CCCCC1`, the activity change, negative = inhibition is 3.63% (inactive).

For the compound `CN(C)C(=O)c1ccc(-c2nc(Nc3ccncc3)c3ccccc3n2)cc1`, the activity change, negative = inhibition was -14.2% (inactive).

For `c1ccc(C(CCN2CC3CCC(CC3)C2)c2ccccc2)cc1`, the activity change, negative = inhibition was 2.88% (inactive).

For the compound `Cc1cn([C@H]2C[C@H](O)[C@@H](COC(N)=O)O2)c(=O)[nH]c1=O`, the activity change, negative = inhibition is 2.02% (inactive).

Regarding `C[C@]12CC[C@H]3c4ccc(O)cc4CC[C@@H]3[C@H]1C/C(=N/O)[C@H]2O`, the activity change, negative = inhibition was -6.54% (inactive).

As for `CCOC(=O)C1=C(C)NC(=O)N[C@@H]1c1coc2cc(C)cc(C)c2c1=O`, the activity change, negative = inhibition was -13.4% (inactive).

Take `N/C(CC/C(N)=N/O)=N\O`: the activity change, negative = inhibition was -3.76% (inactive).

In the case of `c1ccc2sc(SCCSc3nc4ccccc4s3)nc2c1`, the activity change, negative = inhibition was 8.08% (inactive).

Turning to `O=C(O)[C@@H](c1ccccc1)[C@@H](C(=O)O)c1ccccc1`, the activity change, negative = inhibition was 3.89% (inactive).

In the case of `O=C(O)c1nn(-c2ccccc2-c2n[nH]c(=O)[nH]c2=O)c(=O)[nH]c1=O`, the activity change, negative = inhibition is 1.66% (inactive).

As for `NNC(=O)c1ccc[n+](CCc2ccccc2)c1`, the activity change, negative = inhibition is 11.3% (inactive).

As to `CN(Cc1cc(Cl)cc(Cl)c1O)Cc1c(O)ccc2ccccc12`, the activity change, negative = inhibition is -8.51% (inactive).

As for `NS(=O)(=O)c1cc2c(cc1Cl)=NC(CCC(=O)O)=NS=2(=O)O`, the activity change, negative = inhibition was -7.99% (inactive).

`CC[C@H]1CN(C)[C@H]2Cc3c([nH]c4ccccc34)C(=O)C[C@H]1[C@H]2C(=O)OC`: the activity change, negative = inhibition is -2.14% (inactive).

Consider `O=C(O)[C@@H]1[C@@H](C(=O)O)[C@]23C[C@@]2(C(=O)O)[C@]2(C(=O)O)CCC3=C3CCCC312`, for which the activity change, negative = inhibition is 10.3% (inactive).

On to `CCCn1cnc2c(SCc3ccc(Cl)cc3)nc(N)nc21`, for which the activity change, negative = inhibition was -19.8% (inactive).

As to `Clc1cc2c(c(CSC3=NCN(CC4CC4)CN3)c1)OCOC2`, the activity change, negative = inhibition is 5.83% (inactive).

As for `CCOC(=S)SCC(=O)O`, the activity change, negative = inhibition was 3.32% (inactive).

On to `C[N+](C)(N)CCC[N+](C)(C)N`, for which the activity change, negative = inhibition is 6.06% (inactive).
